Compound activity as filed in PubChem.
Shown are actives, neighbours in structure and some others; about 2.3% of the full set was active somewhere.
FUS suppressor: qHTS for Suppressors of FUS Proteinopathy: Primary screen using FUS-linked yeast assay | S. cerevisiae FUS-expressing, growth rescue, OD600, 24 h | Potency, µM (series often up to 76.6 µM), usual class: activators | 390,000 compounds, 0.24% hits; also: nearly all actives have a fitted effect of over 55% in size
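Read-out: OD at 600 nm after 24hr at 30C, reporting rescue of FUS-induced yeast toxicity. Cells at OD 0.005 in galactose (2%) minimal medium; compounds tested in a dilution series; CP55940 titration from 92uM final as control.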
TRPV1 agonist: HTS Assay for Compounds that Act as Agonists of the Vanilloid Receptor 1; Transient receptor potential cation channel subfamily V member 1 (Homo sapiens), Q8NER1; TRPV1-expressing cells, Fluo-8 calcium influx, agonist mode; activation, % at 8.33 µM; 320,000 compounds, 0.19% hits; in the data active = activation above about 80%; inconclusive = between about 30% and that limit
Target sequence (Q8NER1 whole entry, looked up): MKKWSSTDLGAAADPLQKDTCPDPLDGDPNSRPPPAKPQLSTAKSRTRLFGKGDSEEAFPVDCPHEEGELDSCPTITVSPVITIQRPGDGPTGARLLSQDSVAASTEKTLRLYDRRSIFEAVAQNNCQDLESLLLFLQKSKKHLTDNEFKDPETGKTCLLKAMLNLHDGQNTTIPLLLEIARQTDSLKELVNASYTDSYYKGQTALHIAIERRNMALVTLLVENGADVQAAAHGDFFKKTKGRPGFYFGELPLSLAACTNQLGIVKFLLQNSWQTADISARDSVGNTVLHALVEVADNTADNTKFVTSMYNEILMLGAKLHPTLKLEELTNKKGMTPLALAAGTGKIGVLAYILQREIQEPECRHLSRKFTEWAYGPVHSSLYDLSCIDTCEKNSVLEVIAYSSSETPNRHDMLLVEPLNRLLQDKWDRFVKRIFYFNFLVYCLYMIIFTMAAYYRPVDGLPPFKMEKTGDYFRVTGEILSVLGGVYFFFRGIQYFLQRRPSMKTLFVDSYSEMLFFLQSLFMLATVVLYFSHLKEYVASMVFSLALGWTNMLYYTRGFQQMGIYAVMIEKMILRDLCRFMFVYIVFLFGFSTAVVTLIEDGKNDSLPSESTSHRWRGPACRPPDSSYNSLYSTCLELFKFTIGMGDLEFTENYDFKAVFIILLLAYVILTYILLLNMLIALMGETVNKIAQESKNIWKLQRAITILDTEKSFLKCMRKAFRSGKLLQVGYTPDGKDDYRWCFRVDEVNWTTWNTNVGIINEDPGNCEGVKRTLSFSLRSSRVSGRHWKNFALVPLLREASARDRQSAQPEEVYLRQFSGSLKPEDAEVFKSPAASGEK
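Fluo-8 calcium influx in TRPV1-expressing cells, kinetic read (ex 480/em 520 nm). Compound added and read 3 min for agonist activity, followed by capsaicin at EC20 final and 2 min further read for enhancement.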
Giardia kill: Small Molecules that selectively kill Giardia lamblia: qHTS. Giardia lamblia trophozoite viability. activity change, % at 7.66 µM, hits read low. 340,000 compounds, 0.15% hits. AID 540267, 2011; in the data active = activity change below about -80%; inconclusive = between about -30% and that limit;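 also: parasites exposed to compound for two days anaerobically before the ATP read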
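Media and compound were dispensed first, then trophozoites at 100 cells/well; plates sat 48 hrs at 37 deg C without oxygen before ATP luminescence reagent was added and read after 15-30 min at room temperature.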
ELG1 DNA repair: qHTS screen for small molecules that inhibit ELG1-dependent DNA repair in human embryonic kidney (HEK293T) cells expressing luciferase-tagged ELG1 | HEK293T ELG1-luciferase reporter, luminescence, 16 h; DNA damage induced by 5-fluorouridine | Potency, µM (highest dose often 46.1 µM), actives largely listed as inhibitors | 330,000 compounds, 2.3% hits | AID 504467, 2011; also: nearly all actives have a fitted effect of over 55% in size
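In this reporter screen, reduction of luminescence relative to DMSO vehicle indicated activity. Compounds and 5-fluorouridine were added together to 2,000 cells per well, incubated for 16 hr at 37 °C, then developed with ONE-Glo.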
TRPV1 PAM: HTS Assay for Compounds that Act as Potentiators of the Vanilloid Receptor 1 | 320,000 compounds, 0.02% hits | TRPV1-expressing cells, Fluo-8 calcium influx, capsaicin EC20 potentiation | potentiation, % at 8.33 µM | Transient receptor potential cation channel subfamily V member 1 (Homo sapiens), Q8NER1; in the data active = potentiation above about 80%; inconclusive = between about 30% and that limit
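Cells expressing TRPV1 were dye-loaded with Fluo-8 and read kinetically: 10 s baseline, 3 min after compound (agonist portion), then 2 min after EC20 capsaicin (allosteric enhancer portion). Calcium-bound dye fluorescence at 480/520 nm.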
Numbers stand for hits; . = inactive; ? = inconclusive; / = no result shown. Unless noted, calls follow the shape of the dose curve; as a rule, active = well fitted curve in the direction sought with a large enough effect; inconclusive = small, poorly fitted or top-dose-only effect, or another doubt; inactive = no such curve, though single readings can be large; an effect the other way counts as inactive or inconclusive.

SMILES	FUS suppressor	TRPV1 agonist	Giardia kill	ELG1 DNA repair	TRPV1 PAM
CN(C)c1nc(OCCOC(=O)COc2ccc(Cl)cc2Cl)nc(N(C)C)n1	?	.	.	.	.
COc1ccc(-n2nc(C(=O)Nc3cc(OC)c(OC)c(OC)c3)c(=O)n(C)c2=O)cc1	.	/	/	/	/
CCc1ccc([C@@H]2CC(=O)[C@@H]3CN(S(=O)(=O)c4ccccc4C)[C@H](c4ccc(Cl)cc4)C[C@@H]3N2S(=O)(=O)c2ccc(C)cc2)cc1	.	/	/	/	/
CCn1cc(C(=O)NC(C)CCc2ccccc2)c(=O)c2cc(S(=O)(=O)N(C)C)ccc21 (configuration not stated)	.	?	.	21µM	.
CN(c1ccccc1)S(=O)(=O)c1cc(C(=O)N2CCN(c3ccccn3)CC2)ccc1Cl	.	.	.	15µM	.
CCn1cc(C(=O)NCc2ccc3c(c2)OCO3)c(=O)c2cc(S(=O)(=O)N(C)C)ccc21	.	?	.	16µM	.
Cc1cc(=O)n(Cc2cccc(F)c2)c2c1c(C)nn2-c1cccc(F)c1	.	/	/	/	/
Cc1ccc(NC(=O)Cc2nc(COC(=O)c3c(F)cccc3Cl)cs2)cc1	.	/	.	18µM	/
COc1ccccc1CNC(=O)c1oc2ccc(S(=O)(=O)N3CCCC3)cc2c1C	.	.	.	?	.
Cc1ccc(Cn2cc3c(n2)-c2c(oc(C(=O)Nc4ccc(F)cc4F)c2C)CC3)cc1	.	/	/	/	/
CC(CCc1ccccc1)NC(=O)C1CCCN(c2nnc(-n3cccc3)s2)C1 (configuration not stated)	.	.	.	?	.
COc1ccc(CCNC(=O)c2ccc(-c3ccc([N+](=O)[O-])cc3Cl)o2)cc1OC	.	.	?	18µM	.
COC(=O)c1c(NC(=O)C(=O)N2CCOCC2)sc2c1CCCC2	.	87	.	.	.
Cc1ccc(C)c2[nH]c(=O)c(CCNC(=O)c3cc4ccccc4o3)cc12	.	.	.	?	.
COCCN1C(=O)Cc2c1nc(N)c1c(N)nc(N3CCN(c4ccc(F)cc4)CC3)c(C#N)c21	?	.	.	.	.
Cc1c(CC(=O)N2CCC(O)CC2)c(=O)oc2cc3c(cc12)CCC1(CCCCC1)O3	32µM	/	/	/	/
CCOC(=O)c1ccc(NC(=O)c2nc[nH]c2C(=O)NCCCCNC(=O)c2[nH]cnc2C(=O)Nc2ccc(C(=O)OCC)cc2)cc1	.	.	.	?	?
COc1ccc(C(=O)Nc2cc(C)nn2-c2nc3ccccc3[nH]2)c(OC)c1	.	?	.	23µM	.
CCN(CC)CCOC(=O)c1ccc(N/C=C(/C#N)c2nc(-c3cc4ccccc4oc3=O)cs2)cc1	?	.	-88.6	.	.
Cc1ccc(C(=O)N/C(=C\c2ccccc2)C(=O)NCc2ccncc2)cc1	.	.	.	1.8µM	.
CCOc1ccc(NC(=O)CSc2cc(C)c3ccccc3n2)cc1	.	/	/	/	/
COc1ccc(OC)c(C(=O)CSc2ncc3c(n2)-c2ccccc2N(Cc2ccccc2C)S3(=O)=O)c1	.	/	/	/	/
Cc1ccc(Cn2nnc3c(=O)[nH]c(C4CCN(C(=O)c5cccs5)CC4)nc32)cc1	.	.	.	9.2µM	.
CC1CCN(Cc2c(C(=O)N/N=C/c3cc(Br)ccc3O)nnn2-c2nonc2N)CC1	.	.	.	2.6µM	.
CCOC(=O)Cc1csc(/N=C/c2c(O)n(-c3ccccc3C(F)(F)F)c(=O)c3ccccc23)n1	.	.	.	13µM	.
SMILES	FUS suppressor	TRPV1 agonist	Giardia kill	ELG1 DNA repair	TRPV1 PAM
Nc1c(Cl)ncnc1NCCc1ccc(O)cc1	.	.	.	10µM	.
COc1ccc(OCC(=O)Nc2ccc(S(=O)(=O)N3CCOCC3)cc2)cc1	.	.	.	.	.
Cc1ccc2c(=O)c(C(=O)c3ccccc3)cn(CC(=O)Nc3ccccc3C)c2n1	.	/	/	/	/
CCn1cc(C(=O)Nc2cccc(NC(C)=O)c2)c2cc(OC)c(OC)cc2c1=O	.	.	.	?	.
Cc1[nH]c2c(ccc3cccnc32)c1C	.	.	.	15µM	.
O=C(CCc1nc2cccnc2n1Cc1cccs1)Nc1cccc(Cl)c1	.	/	/	/	/
COC(=O)[C@]12C[C@H](CC(=O)NCc3cccc4ccccc34)C(=O)N(Cc3ccc4c(c3)OCO4)C1=C[C@H](C(C)C)O[C@@H]2C1CC1	13µM	/	/	/	/
Cc1nc(N2CCC(C)CC2)c2c(C)c(C(=O)Nc3ccc4c(c3)OCCO4)sc2n1	.	.	.	10.3µM	.
COc1cc2nc(C3CCC3)nc(N3CCN(c4ccccc4OC)CC3)c2cc1OC	/	.	.	12µM	.
COc1cc(C2CC(=O)Nc3cc4c(cc32)OCCO4)cc(OC)c1O (configuration not stated)	.	/	/	/	/
CCOc1ccccc1C(=O)N(Cc1cc(OC)c(OC)c(OC)c1)c1ccccn1	.	/	/	/	/
Cc1ncc(CO)c(/C=N/NC(=O)c2cc3c(s2)CCCC3)c1O	.	.	?	3.26µM	.
CCOc1cc(C2C(C(=O)OC)=C(C)NC3=C2C(=O)c2ccccc23)c(Br)cc1O (configuration not stated)	.	/	/	/	/
CCOc1ccc(NC(=O)c2cccc(N3CCCS3(=O)=O)c2)cc1	.	/	/	/	/
CCn1cc(C(=O)NCc2ccccc2OC)c(=O)c2cc(S(=O)(=O)N3CCCCCC3)ccc21	.	/	/	/	/
Cc1ccc(-n2nc(CO)c(C(=O)NCCc3ccccc3)n2)cc1C	.	/	/	/	/
COc1ccc2nc(NC(=O)C3CCN(S(=O)(=O)c4cccs4)CC3)sc2c1	?	.	.	10.3µM	.
O=C(C1CCCN(c2nnc(-n3cccc3)s2)C1)N1CCN(c2ccccc2)CC1 (configuration not stated)	.	.	.	16.4µM	.
CCCCCn1c(C(C)NC(=O)c2ccccc2)nc2ccccc21 (configuration not stated)	.	/	/	/	/
COc1ccccc1NC(=O)Cn1nnc(-c2ccccc2NC(=O)c2cc3ccccc3oc2=O)n1	25µM	.	.	?	.
Cc1cc(C(=O)N/N=C/c2ccc([N+](=O)[O-])s2)c2ccccc2n1	.	.	-95.2	20.6µM	.
Cc1c(C(=O)NCc2ccc3c(c2)OCO3)oc2ccc(S(=O)(=O)N3CCCCC3)cc12	?	.	.	?	.
CC(C)c1cc(NCC2CCCO2)n2c(nc3ccccc32)c1C#N (configuration not stated)	.	.	.	16µM	.
